Reference: PubChem BioAssay AID1053206 (Broad Institute, 2014)
Unmarked numbers belong to inactive results.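 Rule for the calls: active = compounds lowering delta-delta-Ct, meaning more Pax4 mRNA, with half-max potency at most twice the top tested dose; inconclusive = flat fit dropping 30 to 70 percent, or unreliable fit; inactive = the rest.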

Experiment: Pax4 mRNA induction in alpha cells – mouse alpha TC1 cells, RT-qPCR, cherry-picks, dose response (AID 1053206)
Details: 6 days, hits give low values; at 19.5 µM unless noted

Structure (SMILES)	max activity (delta-delta-Ct)
COc1ccc(S(=O)(=O)Nc2ccc3c(c2)CC(=O)N([C@H](C)CO)C[C@H](C)[C@H](CN(C)Cc2ccc(C(=O)Nc4ccccc4N)cc2)O3)cc1	-0.17%
Cc1ccccc1S(=O)(=O)N1C[C@@H]2N[C@H](C1)C2c1ccc(-c2cccc(C#N)c2)cc1 (stereo partly drawn)	-0.001% [at 2.6 µM]
COc1ccc2c3c(n(C)c2c1)[C@@H](CO)N(CC1CC1)CC31CN(C(=O)c2ccc3c(c2)OCO3)C1	-0.004% [at 0.038 µM]
C/C=C/c1ccc(C2[C@@H]3CN(C(=O)Nc4ccc(C(F)(F)F)cc4)C[C@H]2N3)cc1 (stereo partly drawn)	-0.019%
N#Cc1cccc(-c2ccc(C3[C@@H]4CN(C(=O)Nc5ccc(C(F)(F)F)cc5)C[C@H]3N4)cc2)c1 (stereo partly drawn)	-0.156%
COc1cccc(-c2cccc(-c3nc(C(=O)Nc4ccc(-c5ccccc5)cc4)cc4c3[C@@H](CCO)N(S(=O)C(C)(C)C)C4)c2)c1 (stereo partly drawn)	-0.152%
C[C@H](CO)N1C[C@H](C)[C@@H](CN(C)Cc2ccccc2)Oc2c(NC(=O)Cc3cn(C)c4ccccc34)cccc2C1=O	-0.003% [at 10 µM]
O=S(=O)(c1ccc(F)cc1)N1C[C@@H]2N[C@H](C1)C2c1ccc(/C=C/c2ccccc2)cc1 (stereo partly drawn)	-0.01% [at 10 µM]
C/C=C/c1ccc([C@H]2[C@@H](CO)N3C(=O)CN(Cc4ccc(F)cc4)C[C@@H]23)cc1	-0.008% [at 0.16 µM]
C(=C\c1ccc(C2[C@@H]3CN(Cc4ccc5c(c4)OCO5)C[C@H]2N3)cc1)/c1ccccc1 (stereo partly drawn)	-0.457%
Cc1cccc(-c2ccc(C3[C@@H]4CN(Cc5cccc(F)c5)C[C@H]3N4)cc2)c1 (stereo partly drawn)	-2.82%
C[C@H]1CNC(=O)[C@@H](Cc2ccc(C(F)(F)F)cc2)CCn2nncc2COC1	0.001% [at 0.16 µM]
Fc1cccc(CN2C[C@@H]3N[C@H](C2)C3c2ccc(/C=C/c3ccccc3)cc2)c1 (stereo partly drawn)	-3.37% [at 21 µM]
COc1cc(CN2C[C@@H]3N[C@H](C2)C3c2ccc(-c3ccc(C#N)cc3)cc2)cc(OC)c1 (stereo partly drawn)	-0.065%
CNC[C@@H]1Oc2cc(C#Cc3ccccc3OC)ccc2S(=O)(=O)N([C@H](C)CO)C[C@H]1C	-0.002% [at 0.6 µM]
C[C@@H]1CN([C@@H](C)CO)C(=O)Cc2cc(NC(=O)C3CCCCC3)ccc2O[C@@H]1CN(C)Cc1ccc(Cl)c(Cl)c1	-0.143% [at 1.2 µM]
CO[C@@H](CN(C)Cc1cc(F)ccc1F)[C@@H](C)CN(C(=O)Nc1ccc(C(F)(F)F)cc1)[C@H](C)CO	-0.501% [at 10 µM]
CN(C)C(=O)c1cccc(-c2ccc(C3[C@@H]4CN(Cc5ccccc5F)C[C@H]3N4)cc2)c1 (stereo partly drawn)	0.001% [at 5 µM]
